Laboratory results as given in the supplement of paper PMC11417369.
In all, about 25,000 sequences were measured (“ln(normalized median fluorescence intensity)”: median about 6.7, highest 2% from about 10 on). This excerpt belongs to a sample that is enriched for the highest values.

Tested on: PfHDP1 homeodomain (GST-tagged)
Assay: gcPBM binding intensity (ln(normalized median fluorescence intensity)); higher = stronger DNA binding
Summary of the method: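 The highest Masliner-normalised natural-log median intensity across replicate spots of either probe orientation is reported as binding intensity. GST-tagged P. falciparum DNA-binding domains expressed in E. coli were applied for 1 h to an Agilent 4 × 180k array of primer-extended double-stranded 36-bp intergenic genomic probes plus negative controls, and bound protein was detected with Alexa488 anti-GST antibody and scanned at 488 nm.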

Sequence | gcPBM binding intensity (ln)
TGTATAATATTTGGTGCACACAAATTAACAACTGTT [CACACA_site9245] | 10.6
TTTTTTAATATATTATTATAAATATTTTTTATGTGT [GTGCAC_negctrl_site712] | 6.46
TCTACATATTAATTATGTACGAATTATTATTAGTAA [XGTACX_site6924] | 6.03
ATATATGTATGTTAGACACACATATTATAATATGTT [CACACA_site116] | 6.5
TTTTGTTATTTTTGTATGCACTACATATTATTATAT | 8.89
TAAGATGATATAGACTGTACATATTGAACTTACAAG [XGTACX_site4290] | 6.29
TTAATTTATTTATGCACACATATATAATTACACATA [CACACA_site4544] | 10.7
ATAATAATAATAAAAAGTACATTTAATTATATAGAA [XGTACX_site7742] | 6.51
TTAATATTCCAGCTTTGTACATATATATATTATAAA [XGTACX_site7954] | 6.6
TATATGTATGTTTGTGTGCACACATAAATATTATAT | 10.5
TAATATACTTAATACACACACGAATATTTATAAATA [CACACA_site6675] | 6.97
ATATTTAAACGATGGTGTACATATATTACAAGTTGT [XGTACX_site1743] | 7.03
TATTATATTATACATACACACCCATATAATATGTTT [CACACA_site8191] | 6.85
TCGTGTGAAAATATTACACACATTTACTATAGTATC [CACACA_site7590] | 6.65
TCCAAAATATCCTTCACACACGAACAGTTTCATTTA [CACACA_site5511] | 6.49
ATATATCTACAAATATGTACACACACACATATATAT [XGTACX_site1075] | 6.9
TATTATATGTATTGCACACCTTCAACAACTACTTCT [CACACA_site655] | 10.6
AATGAGGATATATACACACATACATTAAAAAAATAT [CACACA_site1849] | 6.67
GATTAATTTAAAAAATGTACATTTTATTGTATAACC [XGTACX_site5539] | 6.55
TGTATATATAAACATGCACACGTGGTTGTATATATA [CACACA_site9078] | 8.31
AACCATTTTAAATATGCACACAGATGCACTAACACA [CACACA_site8565] | 10.5
GTTAGGATAGATTAGACATGCACATAAATGCACTTC [TGCATGCA_site561] | 10.6
TATCCTTATATTTGCACACACACACCCTAAAATGAA [CACACA_site1029] | 10.6
AGTACATTATAGAATACACACCTATATATATATATA [CACACA_site4447] | 9.29

Sequence | gcPBM binding intensity (ln)
TTCTTTTTATTTATATTTTCCCCTCTCTATAGCTAT [XGTACX_negctrl_site102] | 7.06
AATTTAATATAATGCACACATAAAAAAAAAAAATTC [CACACA_site1504] | 10.6
TTAATTTTATTTTTTTGTACACATAAATATTATAAA [XGTACX_site4680] | 6.62
AAAAAATTAGATTATGCACACACACTAATAAATAAT [CACACA_site8604] | 9.67
TTTTTTTTTTTTTTTGCACACTATATTTAATATAAG [CACACA_site2444] | 9.31
AAATAATAAATTATAACACACATATATATATATATA [CACACA_site4045] | 9.33
ACCCATTTTAATTTAGTGCACATTTTACCTTTATAC | 10.1
TATATATATATGTGCACACATATATAATATGTATAA [CACACA_site715] | 10.1
TTTTTAATATATTAGGTGCACAATAATACACTTTAT | 10.3
TATATATAATATTATACACACATATCTGCATAATAT [CACACA_site4202] | 7.05
TGTGTATTTATAAATACACACCAAATGTTAATATAT [CACACA_site6904] | 6.9
TAATAAAATATGTACGTGCACATAATTATACTAAAA | 10.5
TTTTTTCATATAAATACATGCACACAAAAATATCAA [TGCATGCA_site602] | 8.53
TACATATATTATTGCACACATATAAAATACCCCCAA [CACACA_site3895] | 10.8
AACACATACATATATGCACACATTTTATTCCATTAT [CACACA_site2834] | 10.1
TTTATATTTTAAAAAATAATATTATGTATTTTTAAA [TGCATGCA_negctrl_site507] | 6.01
AAATAATTTATATATTGTACAAATATTAAATGCGAA [XGTACX_site3390] | 7.16
AATTATGGGGAAAAGACACACATATATATATATATA [CACACA_site2589] | 9.35
ATATATATATATATATGTACATATTTATATTGTAAA [XGTACX_site8878] | 9.35
TAACTTAATATTAATGCACACAATTTATATATATAT [CACACA_site3903] | 10.4
CTCTTGTCATTTTGCACACACACATGGATAGGTTAT [CACACA_site5655] | 10.8
ATAATATAAATACAAACACACAATTGTGTCCACATT [CACACA_site6920] | 6.79
TATATTTATGTATATGTGCACATAAATTTAAGAATG [GTGCAC_site9512] | 10.9
AAATTATAAAATAACTGTACCAATCCTTTTTTTTTA [XGTACX_site2229] | 5.84

Sequence | gcPBM binding intensity (ln)
ATATTATGTGATTGTGCACACTGGAGATTTTTTTTA [CACACA_site1453] | 11.2
TTTTTTGTTAAGTTGGTGCAAACAATAGTTATTGAC | 10.7
TATATTAACAAAATGGTGCAATAATTTCTATATTAT [GTGCAC_site9857] | 10.5
TTCTGTATAATATAAAAACAAAAATTAAATTAAAAC [CACACA_negctrl_site81] | 6.43
ATAAATCCCAAAACCTTGCAAGACAACGTTTGATCA [CACACA_negctrl_site1327] | 6.57
TATTGCACAAAATAATTTTATTATACTTTATGTTAG [TGCATGCA_negctrl_site574] | 10.8
AGTGGGATTTTTAATTGTACATAAATAATATCATAA [XGTACX_site4163] | 6.56
TTCCTCTTAATATGTGCACACTAAATTATAACATAA [CACACA_site3260] | 11.1
CAAGCCCTTCTGCTTACACACAGTAATTATTGTGCA [CACACA_site7399] | 6.34
AAAAAAAAGTTAAGCACACACATGAATAAATAATAC [CACACA_site840] | 6.94
TTTATGTGTATGTTTACACACATAAAAAAATATATG [CACACA_site3039] | 6.54
ATTATGCACCAACACACACACACACCCCTAAAAAAT [CACACA_site2568] | 11.5
ATAAACATGGAAATGTATTAAAAGCAAGTATATAAA [XGTACX_negctrl_site516] | 6.66
AATATATAGAAACACACACACAAAAAAAAAAAAAAA [CACACA_site1326] | 6.47
AAGGGTTGCCTGTGTAGTACATATATATATATATAT [XGTACX_site8555] | 9.24
TTATATGTTTTGTGTACACAATTTATTAAATTAATA [CACACA_site5645] | 8.03
TAATTATGCAGACACACACACACACCCAACTAAAAA [CACACA_site2569] | 7
ATTATTCTATATGAAACATGCATACATTTGTATTTT [TGCATGCA_site823] | 6.53
TCGTAGTTACTATGGCAAGAAAATAAACGGTCTTGT [GTGCAC_negctrl_site684] | 6.6
TTTTTCATAAAACACACACACAAAAATAATGTGGAA [CACACA_site3687] | 6.56
TATCAAAATAAATGCACACAAATTGCACATATCTAT [CACACA_site1097] | 10.7
TATATTATTAATTAAGCACACATTATTTTTATAATA [CACACA_site3982] | 6.37
TTTATGCACGCGTGCACACACATATGAAAAAAGGTA [CACACA_site3315] | 11
TTTTTTATTTTGTGCACACACATAAAAATATATATA [CACACA_site761] | 11.4

Sequence | gcPBM binding intensity (ln)
CCTTATACGATATTATGTACGCATATGTGCATTTTT [XGTACX_site1570] | 10.9
CCTTGTCTTTTTTTTTTTTTTTTTTCTTCTTATTTT [GTGCAC_negctrl_site523] | 6.24
GAAATTAAATGACATACACACTATATTATAGATTTT [CACACA_site7468] | 6.23
GTAATTTTTTTCTATACACACATATATATAATATAT [CACACA_site2655] | 7.08
ATATAACGAATAATTACACACTATAAAAAAAGATCT [CACACA_site2862] | 6.63
AATAAAAAAAAATGCACACATATATATATATATATA [CACACA_site2421] | 9.87
TATATATAAATATATGTGCACTTTTTATATTTATAT | 9.06
TGAATATTTATACATGCACACTAAAATAAAGAATCT [CACACA_site5351] | 8.07
TGTAGTTTGTCCCATGCATGTTCCATTAAAATATAT [TGCATGCA_site854] | 7.57
GATAGACACGTGCACACATGCAATACTTTATTCAGT [TGCATGCA_site778] | 10
GAAATGTGATAATATACACACACGCATATATATATA [CACACA_site4332] | 8.82
TTTTGTTTAGTGTATTGTACAATATATCTTTATTTT [XGTACX_site5163] | 6.52
TATACATATATAAATGCATGTTGATATTAATAGTTA [TGCATGCA_site639] | 6.53
ATGTATATGTTTTGTTGTACAAGTATTTTATATCTT [XGTACX_site3588] | 6.77
AAAAGGAAGATATATACACACATACAAATATTTATA [CACACA_site7093] | 6.71
ACATCAAGCAGACACACACACACACCCACCCACCCA [CACACA_site8012] | 6.5
TTTTATATAAATATCACACACACACGCATGTTTTAA [CACACA_site6187] | 6.71
CTTAAAATATATTTAGTGCATATACTAATATATTAT | 8.9
TTTTATTTTTAAAATTGTACATTATTATTGTTATTT [XGTACX_site1439] | 6.3
TATTTTTATTATATGGTGCATATATACATACATATA | 9.96
ATATATTTTATACATACACACATATATATATTTTTT [CACACA_site3940] | 6.83
ACTATCATTTTTTTAACACACAAAAAAAATAAAATA [CACACA_site3519] | 6.44
ATATTTAAATTTTGCACACGCATATGAAATTAGGAC [CACACA_site1035] | 10.5
